In the supplement of paper PMC6897291:

Experiments:
U-2932 [1] = assay: growth inhibition by drug alone (1 - RLU/untreated control) (fraction); higher = stronger inhibition; details: 177Lu-lilotomab satetraxetan 0 ug/ml
Method in brief: (§1)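 With or without 18 h pretreatment by a radiolabelled anti-CD37 antibody conjugate (~600 MBq/mg; 0.5 µg/ml RIVA, 1 µg/ml U-2932), RIVA and U-2932 cells were washed and plated at 3,000 cells/well. Pre-printed compound doses were 10/100 nM for RIVA and 10/1,000 nM for U-2932. Growth inhibition uses RealTime-Glo RLU relative to the untreated no-drug wells. The calculation is 1 − RLU/mean of 48 such wells per plate, with reads daily from day 3 after 1 h at 37°C.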

RIVA [2] = assay: as above; details: 177Lu-lilotomab satetraxetan 0 ug/ml
Method in brief: as §1

U-2932 [3] = assay: growth inhibition by drug plus 177Lu-lilotomab satetraxetan (1 - RLU/untreated control) (fraction); higher = stronger inhibition; details: 177Lu-lilotomab satetraxetan 1 ug/ml
Method in brief: as §1

RIVA [4] = assay: as above; details: 177Lu-lilotomab satetraxetan 0.5 ug/ml
Method in brief: as §1

Row | Structure (SMILES) | growth inhibition by drug alone (U-2932 [1]; 10 nM, time (day): 3) | growth inhibition by drug alone (U-2932 [1]; 10 nM, time (day): 4) | growth inhibition by drug alone (U-2932 [1]; 10 nM, time (day): 5) | growth inhibition by drug alone (U-2932 [1]; 10 nM, time (day): 6) | growth inhibition by drug alone (U-2932 [1]; 1000 nM, time (day): 3) | growth inhibition by drug alone (U-2932 [1]; 1000 nM, time (day): 4) | growth inhibition by drug alone (U-2932 [1]; 1000 nM, time (day): 5) | growth inhibition by drug alone (U-2932 [1]; 1000 nM, time (day): 6) | growth inhibition by drug alone (RIVA [2]; 10 nM, time (day): 3) | growth inhibition by drug alone (RIVA [2]; 10 nM, time (day): 4) | growth inhibition by drug alone (RIVA [2]; 10 nM, time (day): 5) | growth inhibition by drug alone (RIVA [2]; 10 nM, time (day): 6) | growth inhibition by drug alone (RIVA [2]; 100 nM, time (day): 3) | growth inhibition by drug alone (RIVA [2]; 100 nM, time (day): 4) | growth inhibition by drug alone (RIVA [2]; 100 nM, time (day): 5) | growth inhibition by drug alone (RIVA [2]; 100 nM, time (day): 6) | growth inhibition by drug plus 177Lu-lilotomab satetraxetan (U-2932 [3]; 10 nM, time (day): 3) | growth inhibition by drug plus 177Lu-lilotomab satetraxetan (U-2932 [3]; 10 nM, time (day): 4) | growth inhibition by drug plus 177Lu-lilotomab satetraxetan (U-2932 [3]; 10 nM, time (day): 5) | growth inhibition by drug plus 177Lu-lilotomab satetraxetan (U-2932 [3]; 10 nM, time (day): 6) | growth inhibition by drug plus 177Lu-lilotomab satetraxetan (U-2932 [3]; 1000 nM, time (day): 3) | growth inhibition by drug plus 177Lu-lilotomab satetraxetan (U-2932 [3]; 1000 nM, time (day): 4) | growth inhibition by drug plus 177Lu-lilotomab satetraxetan (U-2932 [3]; 1000 nM, time (day): 5) | growth inhibition by drug plus 177Lu-lilotomab satetraxetan (U-2932 [3]; 1000 nM, time (day): 6) | growth inhibition by drug plus 177Lu-lilotomab satetraxetan (RIVA [4]; 10 nM, time (day): 3) | growth inhibition by drug plus 177Lu-lilotomab satetraxetan (RIVA [4]; 10 nM, time (day): 4) | growth inhibition by drug plus 177Lu-lilotomab satetraxetan (RIVA [4]; 10 nM, time (day): 5) | growth inhibition by drug plus 177Lu-lilotomab satetraxetan (RIVA [4]; 10 nM, time (day): 6) | growth inhibition by drug plus 177Lu-lilotomab satetraxetan (RIVA [4]; 100 nM, time (day): 3) | growth inhibition by drug plus 177Lu-lilotomab satetraxetan (RIVA [4]; 100 nM, time (day): 4) | growth inhibition by drug plus 177Lu-lilotomab satetraxetan (RIVA [4]; 100 nM, time (day): 5) | growth inhibition by drug plus 177Lu-lilotomab satetraxetan (RIVA [4]; 100 nM, time (day): 6)
1 | C=CC[C@@H]1/C=C(\C)C[C@H](C)C[C@H](OC)[C@H]2O[C@@](O)(C(=O)C(=O)N3CCCC[C@H]3C(=O)O[C@H](/C(C)=C/[C@@H]3CC[C@@H](O)[C@H](OC)C3)[C@H](C)[C@@H](O)CC1=O)[C@H](C)C[C@@H]2OC [FK-506 (Tacrolimus)] | 0.267 | 0.364 | 0.442 | 0.532 | 0.227 | 0.39 | 0.449 | 0.553 | 0.737 | 0.636 | 0.618 | 0.602 | 0.867 | 0.796 | 0.777 | 0.783 | 0.323 | 0.406 | 0.478 | 0.594 | 0.206 | 0.367 | 0.459 | 0.574 | 0.801 | 0.806 | 0.834 | 0.875 | 0.87 | 0.859 | 0.89 | 0.913
2 | CC(C)CC(=O)Nc1n[nH]c2c1CN(C(=O)C1CCN(C)CC1)C2(C)C | 0.109 | 0.0893 | 0.0354 | -0.0355 | 0.595 | 0.787 | 0.911 | 0.958 | 0.109 | 0.0478 | 0.0236 | -0.141 | 0.546 | 0.346 | 0.355 | 0.378 | 0.0658 | 0.101 | 0.0816 | 0.125 | 0.692 | 0.855 | 0.93 | 0.967 | 0.403 | 0.515 | 0.533 | 0.549 | 0.35 | 0.419 | 0.465 | 0.517
3 | CN(C)c1nc(N(C)C)nc(N(C)C)n1 [Altretamine (Hexalen)] | -0.0883 | -0.0905 | -0.0583 | -0.058 | -0.122 | -0.0758 | -0.114 | 0.0216 | -0.25 | -0.257 | -0.29 | -0.318 | -0.545 | -0.424 | -0.488 | -0.694 | -0.146 | -0.0735 | -0.0141 | -0.0604 | -0.101 | -0.0503 | 0.00142 | 0.121 | 0.349 | 0.469 | 0.481 | 0.485 | 0.239 | 0.318 | 0.312 | 0.332
4 | Cc1cnc(NC(=O)Nc2cc(Br)c(C)cc2OC[C@@H]2CNCCO2)cn1 | 0.0563 | 0.0329 | 0.0344 | 0.113 | 0.227 | 0.217 | 0.207 | 0.233 | -0.0313 | -0.0243 | -0.0759 | -0.161 | 0.0523 | 0.0207 | -0.0517 | -0.0919 | -0.00545 | 0.00557 | 0.0372 | 0.164 | 0.245 | 0.335 | 0.376 | 0.486 | 0.47 | 0.531 | 0.56 | 0.57 | 0.176 | 0.216 | 0.235 | 0.246
5 | O=C(CCCCCCC(=O)Nc1ccccc1)NO [Vorinostat (SAHA)] | -0.0182 | -0.0297 | -0.0883 | -0.201 | 0.818 | 0.762 | 0.691 | 0.615 | -0.119 | -0.189 | -0.294 | -0.432 | -0.132 | -0.192 | -0.199 | -0.285 | -0.0269 | 0.0202 | 0.0234 | 0.0225 | 0.849 | 0.817 | 0.786 | 0.742 | 0.465 | 0.518 | 0.537 | 0.553 | 0.523 | 0.578 | 0.586 | 0.591
6 | Cc1ccc(C(=O)N(CCCN)[C@@H](c2nc3cc(Cl)ccc3c(=O)n2Cc2ccccc2)C(C)C)cc1 | 0.446 | 0.424 | 0.379 | 0.372 | 0.959 | 0.968 | 0.972 | 0.977 | 0.202 | 0.194 | 0.075 | -0.26 | 0.918 | 0.931 | 0.939 | 0.943 | 0.393 | 0.409 | 0.426 | 0.465 | 0.965 | 0.973 | 0.98 | 0.984 | 0.652 | 0.647 | 0.659 | 0.655 | 0.94 | 0.962 | 0.971 | 0.979
7 | CC(C)C[C@H](NC(=O)[C@@H](O)[C@H](N)Cc1ccccc1)C(=O)O [Ubenimex (Bestatin)] | 0.0863 | 0.0556 | -0.0551 | -0.108 | -0.043 | -0.0237 | -0.0577 | -0.0906 | 0.135 | 0.0658 | -0.0244 | -0.181 | 0.0407 | 0.0221 | 0.00426 | -0.114 | 0.0135 | 0.0451 | 0.0835 | 0.192 | -0.112 | -0.0121 | -0.00508 | 0.0506 | 0.428 | 0.535 | 0.552 | 0.573 | 0.504 | 0.54 | 0.554 | 0.541
